Source: the supplement of paper PMC4466140

Target: AgAbp1
Assay: SPOT peptide array binding signal intensity (averaged, normalized) (arbitrary units (background-subtracted, floor 0; scale differs between SH3 domains)); higher = stronger binding of the SH3 domain to the peptide
Outline: (§1)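 Binding signal refers to normalized, background-subtracted spot intensity averaged over replicates, expressed in arbitrary units that differ between domains. GST-fused SH3 domains from four yeast species were incubated at 10 μg/ml overnight at 4°C on cellulose membranes of synthetic 15-mer peptides with cysteines replaced by serines. Bound protein was detected with anti-GST antibody, an HRP anti-mouse secondary and luminol, and quantified with Genespotter.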

Row | Binder | SPOT peptide array binding signal intensity
1 | WRPRIVPILPYITRL | 6

Target: AgBbc1
Assay: as above
Outline: as §1

Row | Binder | SPOT peptide array binding signal intensity
2 | WRPRIVPILPYITRL | 13.5

Target: AgBem1-D1
Assay: as above
Outline: as §1

Row | Binder | SPOT peptide array binding signal intensity
3 | WRPRIVPILPYITRL | 108

Target: AgBzz1-D1
Assay: as above
Outline: as §1

Row | Binder | SPOT peptide array binding signal intensity
4 | WRPRIVPILPYITRL | 11

Target: AgBzz1-D2
Assay: as above
Outline: as §1

Row | Binder | SPOT peptide array binding signal intensity
5 | WRPRIVPILPYITRL | 7.5

Target: AgCyk3
Assay: as above
Outline: as §1

Row | Binder | SPOT peptide array binding signal intensity
6 | WRPRIVPILPYITRL | 9

Target: AgFus1
Assay: as above
Outline: as §1

Row | Binder | SPOT peptide array binding signal intensity
7 | WRPRIVPILPYITRL | 90

Target: AgHof1
Assay: as above
Outline: as §1

Row | Binder | SPOT peptide array binding signal intensity
8 | WRPRIVPILPYITRL | 132

Target: AgHse1
Assay: as above
Outline: as §1

Row | Binder | SPOT peptide array binding signal intensity
9 | WRPRIVPILPYITRL | 434

Target: AgLsb1
Assay: as above
Outline: as §1

Row | Binder | SPOT peptide array binding signal intensity
10 | WRPRIVPILPYITRL | 11

Target: AgLsb4
Assay: as above
Outline: as §1

Row | Binder | SPOT peptide array binding signal intensity
11 | WRPRIVPILPYITRL | 22

Target: AgMyo5
Assay: as above
Outline: as §1

Row | Binder | SPOT peptide array binding signal intensity
12 | WRPRIVPILPYITRL | 2.5

Target: AgNbp2
Assay: as above
Outline: as §1

Row | Binder | SPOT peptide array binding signal intensity
13 | WRPRIVPILPYITRL | 140

Target: AgRvs167
Assay: as above
Outline: as §1

Row | Binder | SPOT peptide array binding signal intensity
14 | WRPRIVPILPYITRL | 2

Target: AgSho1
Assay: as above
Outline: as §1

Row | Binder | SPOT peptide array binding signal intensity
15 | WRPRIVPILPYITRL | 17

Target: AgSla1-D1-D2
Assay: as above
Outline: as §1

Row | Binder | SPOT peptide array binding signal intensity
16 | WRPRIVPILPYITRL | 6.5

Target: AgSla1-D3
Assay: as above
Outline: as §1

Row | Binder | SPOT peptide array binding signal intensity
17 | WRPRIVPILPYITRL | 4

Target: CaAbp1-D1
Assay: as above
Outline: as §1

Row | Binder | SPOT peptide array binding signal intensity
18 | WRPRIVPILPYITRL | 109

Target: CaAbp1-D2
Assay: as above
Outline: as §1

Row | Binder | SPOT peptide array binding signal intensity
19 | WRPRIVPILPYITRL | 92.5

Target: CaBbc1
Assay: as above
Outline: as §1

Row | Binder | SPOT peptide array binding signal intensity
20 | WRPRIVPILPYITRL | 58.8

Target: CaBem1-D1
Assay: as above
Outline: as §1

Row | Binder | SPOT peptide array binding signal intensity
21 | WRPRIVPILPYITRL | 22

Target: CaBzz1-D1
Assay: as above
Outline: as §1

Row | Binder | SPOT peptide array binding signal intensity
22 | WRPRIVPILPYITRL | 49.5

Target: CaBzz1-D2
Assay: as above
Outline: as §1

Row | Binder | SPOT peptide array binding signal intensity
23 | WRPRIVPILPYITRL | 24.2

Target: CaCyk3
Assay: as above
Outline: as §1

Row | Binder | SPOT peptide array binding signal intensity
24 | WRPRIVPILPYITRL | 29.5

Target: CaFus1
Assay: as above
Outline: as §1

Row | Binder | SPOT peptide array binding signal intensity
25 | WRPRIVPILPYITRL | 460

Target: CaHof1
Assay: as above
Outline: as §1

Row | Binder | SPOT peptide array binding signal intensity
26 | WRPRIVPILPYITRL | 2

Target: CaHse1
Assay: as above
Outline: as §1

Row | Binder | SPOT peptide array binding signal intensity
27 | WRPRIVPILPYITRL | 32

Target: CaLsb1
Assay: as above
Outline: as §1

Row | Binder | SPOT peptide array binding signal intensity
28 | WRPRIVPILPYITRL | 3.5

Target: CaLsb4
Assay: as above
Outline: as §1

Row | Binder | SPOT peptide array binding signal intensity
29 | WRPRIVPILPYITRL | 56

Target: CaMyo5
Assay: as above
Outline: as §1

Row | Binder | SPOT peptide array binding signal intensity
30 | WRPRIVPILPYITRL | 1.5

Target: CaNbp2
Assay: as above
Outline: as §1

Row | Binder | SPOT peptide array binding signal intensity
31 | WRPRIVPILPYITRL | 574

Target: CaRvs167
Assay: as above
Outline: as §1

Row | Binder | SPOT peptide array binding signal intensity
32 | WRPRIVPILPYITRL | 54

Target: CaRvs167-3
Assay: as above
Outline: as §1

Row | Binder | SPOT peptide array binding signal intensity
33 | WRPRIVPILPYITRL | 56

Target: CaSho1
Assay: as above
Outline: as §1

Row | Binder | SPOT peptide array binding signal intensity
34 | WRPRIVPILPYITRL | 298

Target: CaSla1-D1-D2
Assay: as above
Outline: as §1

Row | Binder | SPOT peptide array binding signal intensity
35 | WRPRIVPILPYITRL | 6

Target: CaSla1-D3
Assay: as above
Outline: as §1

Row | Binder | SPOT peptide array binding signal intensity
36 | WRPRIVPILPYITRL | 2

Target: ScAbp1
Assay: as above
Outline: as §1

Row | Binder | SPOT peptide array binding signal intensity
37 | WRPRIVPILPYITRL | 17

Target: ScBbc1
Assay: as above
Outline: as §1

Row | Binder | SPOT peptide array binding signal intensity
38 | WRPRIVPILPYITRL | 4.25

Target: ScBem1-D1
Assay: as above
Outline: as §1

Row | Binder | SPOT peptide array binding signal intensity
39 | WRPRIVPILPYITRL | 1

Target: ScBzz1-D1
Assay: as above
Outline: as §1

Row | Binder | SPOT peptide array binding signal intensity
40 | WRPRIVPILPYITRL | 1.5

Target: ScBzz1-D2
Assay: as above
Outline: as §1

Row | Binder | SPOT peptide array binding signal intensity
41 | WRPRIVPILPYITRL | 15.5

Target: ScCyk3
Assay: as above
Outline: as §1

Row | Binder | SPOT peptide array binding signal intensity
42 | WRPRIVPILPYITRL | 33

Target: ScFus1
Assay: as above
Outline: as §1

Row | Binder | SPOT peptide array binding signal intensity
43 | WRPRIVPILPYITRL | 75

Target: ScHof1
Assay: as above
Outline: as §1

Row | Binder | SPOT peptide array binding signal intensity
44 | WRPRIVPILPYITRL | 365

Target: ScHse1
Assay: as above
Outline: as §1

Row | Binder | SPOT peptide array binding signal intensity
45 | WRPRIVPILPYITRL | 636

Target: ScLsb1
Assay: as above
Outline: as §1

Row | Binder | SPOT peptide array binding signal intensity
46 | WRPRIVPILPYITRL | 32.5

Target: ScLsb2
Assay: as above
Outline: as §1

Row | Binder | SPOT peptide array binding signal intensity
47 | WRPRIVPILPYITRL | 7

Target: ScLsb3
Assay: as above
Outline: as §1

Row | Binder | SPOT peptide array binding signal intensity
48 | WRPRIVPILPYITRL | 148

Target: ScLsb4
Assay: as above
Outline: as §1

Row | Binder | SPOT peptide array binding signal intensity
49 | WRPRIVPILPYITRL | 18.5

Target: ScMyo3
Assay: as above
Outline: as §1

Row | Binder | SPOT peptide array binding signal intensity
50 | WRPRIVPILPYITRL | 2

Target: ScMyo5
Assay: as above
Outline: as §1

Row | Binder | SPOT peptide array binding signal intensity
51 | WRPRIVPILPYITRL | 0.5

Target: ScNbp2
Assay: as above
Outline: as §1

Row | Binder | SPOT peptide array binding signal intensity
52 | WRPRIVPILPYITRL | 224

Target: ScPex13
Assay: as above
Outline: as §1

Row | Binder | SPOT peptide array binding signal intensity
53 | WRPRIVPILPYITRL | 1

Target: ScRvs167
Assay: as above
Outline: as §1

Row | Binder | SPOT peptide array binding signal intensity
54 | WRPRIVPILPYITRL | 251

Target: ScSho1
Assay: as above
Outline: as §1

Row | Binder | SPOT peptide array binding signal intensity
55 | WRPRIVPILPYITRL | 182

Target: ScSla1-D1-D2
Assay: as above
Outline: as §1

Row | Binder | SPOT peptide array binding signal intensity
56 | WRPRIVPILPYITRL | ≤ 0

Target: ScSla1-D3
Assay: as above
Outline: as §1

Row | Binder | SPOT peptide array binding signal intensity
57 | WRPRIVPILPYITRL | ≤ 0

Target: SpAbp1-D1
Assay: as above
Outline: as §1

Row | Binder | SPOT peptide array binding signal intensity
58 | WRPRIVPILPYITRL | 36

Target: SpBbc1
Assay: as above
Outline: as §1

Row | Binder | SPOT peptide array binding signal intensity
59 | WRPRIVPILPYITRL | 7

Target: SpBzz1-D1
Assay: as above
Outline: as §1

Row | Binder | SPOT peptide array binding signal intensity
60 | WRPRIVPILPYITRL | 179

Target: SpBzz1-D2
Assay: as above
Outline: as §1

Row | Binder | SPOT peptide array binding signal intensity
61 | WRPRIVPILPYITRL | 1.5

Target: SpCyk3
Assay: as above
Outline: as §1

Row | Binder | SPOT peptide array binding signal intensity
62 | WRPRIVPILPYITRL | 10

Target: SpHof1
Assay: as above
Outline: as §1

Row | Binder | SPOT peptide array binding signal intensity
63 | WRPRIVPILPYITRL | 14.5

Target: SpHof1-2
Assay: as above
Outline: as §1

Row | Binder | SPOT peptide array binding signal intensity
64 | WRPRIVPILPYITRL | 18.5

Target: SpHof1-3
Assay: as above
Outline: as §1

Row | Binder | SPOT peptide array binding signal intensity
65 | WRPRIVPILPYITRL | 328

Target: SpHse1
Assay: as above
Outline: as §1

Row | Binder | SPOT peptide array binding signal intensity
66 | WRPRIVPILPYITRL | 315

Target: SpLsb1
Assay: as above
Outline: as §1

Row | Binder | SPOT peptide array binding signal intensity
67 | WRPRIVPILPYITRL | 3

Target: SpLsb4
Assay: as above
Outline: as §1

Row | Binder | SPOT peptide array binding signal intensity
68 | WRPRIVPILPYITRL | 157

Target: SpMyo1
Assay: as above
Outline: as §1

Row | Binder | SPOT peptide array binding signal intensity
69 | WRPRIVPILPYITRL | 107

Target: SpNbp2
Assay: as above
Outline: as §1

Row | Binder | SPOT peptide array binding signal intensity
70 | WRPRIVPILPYITRL | 55.5

Target: SpPex13
Assay: as above
Outline: as §1

Row | Binder | SPOT peptide array binding signal intensity
71 | WRPRIVPILPYITRL | 6.5

Target: SpRvs167
Assay: as above
Outline: as §1

Row | Binder | SPOT peptide array binding signal intensity
72 | WRPRIVPILPYITRL | 167

Target: SpSla1-D1-D2
Assay: as above
Outline: as §1

Row | Binder | SPOT peptide array binding signal intensity
73 | WRPRIVPILPYITRL | ≤ 0

Target: SpSla1-D3
Assay: as above
Outline: as §1

Row | Binder | SPOT peptide array binding signal intensity
74 | WRPRIVPILPYITRL | ≤ 0
